According to PubChem BioAssay (EPA / NIEHS):
Where “and” joins values, the source holds several entries; their conditions need not be identical. Equal values may be shown once. Results filed as inconclusive are left out. Calls of active or inactive are those of the source. Rule for the calls, unless noted: active = hit-call score of the fitted dose curve at least 0.9, where 1 is the maximum; inactive = score below 0.9.

Key:
[1] = molecular target: human Peroxisome Proliferator-activated Receptor delta (PPARd), PPARD (gene 5467) (UniProt Q03181); assay: ATG_PPARd_TRANS: Attagene TRANS-FACTORIAL HepG2 Assay for human Peroxisome Proliferator-activated Receptor delta (PPARd) (AID 2283002; active = hit-call score of the fitted dose curve at least 0.9, where 1 is the maximum)
How it was run: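 Multiplexed trans-activation format: HepG2 liver cells expressing exogenous NR-Gal4 chimeras and GAL4-UAS reporters were exposed for 24 h. Reporter mRNA was detected by RT-PCR with capillary electrophoresis fluorescence; activity fitted as gain of signal relative to DMSO.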

[2] = read-out: Intercellular Adhesion Molecule 1 (ICAM1), ICAM1 (gene 3383); assay: BSK_3C_ICAM1: BioMAP Diversity Plus: 3C Assay for Intercellular Adhesion Molecule 1 (ICAM1) Biomarker Activity (AID 2283003); conditions: primary human endothelial cells (HUVEC); actives raise or lower the signal
How it was run: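 Primary human umbilical vein endothelial cells in the BioMAP 3C system were exposed to chemicals for 24 h, then ICAM-1 was quantified by ELISA. Activity was fitted bidirectionally against the DMSO negative control baseline.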

[3] = BSK_3C_Proliferation: Cell Proliferation Assessment in the BioMAP Diversity Plus: 3C Assay (AID 2283006); conditions: primary human endothelial cells (HUVEC);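 for AC50: potency may reflect either rise or fall in cell number versus DMSO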
How it was run: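 Human umbilical vein endothelial cells were grown sub-confluent and exposed to chemical for 48 h, then fixed with 10% TCA and stained with 0.1% sulforhodamine B; absorbance at 560 nm gave relative cell number, fitted bidirectionally against DMSO baseline.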

[4] = molecular target: Peroxisome proliferator-activated receptor gamma (Homo sapiens) (UniProt P37231); assay: ATG_PPARg_TRANS: Attagene TRANS-FACTORIAL HepG2 Assay for human Peroxisome Proliferator-activated Receptor-gamma (PPARg) (AID 2283007; active = hit-call score of the fitted dose curve at least 0.9, where 1 is the maximum)
How it was run: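 Liver-derived HepG2 cells expressing an exogenous NR-Gal4 chimera alongside GAL4-UAS reporter genes; 24 h exposure. Fluorescence of reporter RT-PCR products, separated by capillary electrophoresis, gives mRNA induction relative to DMSO.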

[5] = molecular target: human Retinoic Acid Receptor gamma (RARg), RARG (gene 5916) (UniProt P13631); assay: ATG_RARg_TRANS: Attagene TRANS-FACTORIAL HepG2 Assay for human Retinoic Acid Receptor gamma (RARg) (AID 2283009; active = hit-call score of the fitted dose curve at least 0.9, where 1 is the maximum)
How it was run: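 HepG2 cells transiently transfected with multiplexed reporter units expressing chimeric RARg-GAL4 and GAL4-UAS-driven reporters; 24 h compound exposure. Reporter mRNA quantified by RT-PCR with fluorescent labelling and capillary electrophoresis; gain-of-signal fitted relative to DMSO baseline.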

[6] = molecular target: Retinoic acid receptor RXR-alpha (Homo sapiens) (UniProt P19793); assay: ATG_RXRa_TRANS: Attagene TRANS-FACTORIAL HepG2 Assay for human Retinoid X Receptor alpha (RXRa) (AID 2283012; active = hit-call score of the fitted dose curve at least 0.9, where 1 is the maximum)
How it was run: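 HepG2 cells transiently transfected with multiplexed GAL4-UAS reporter units and chimeric NR-GAL4 fusions, dosed 24 h. Reporter mRNA measured by RT-PCR, FAM labelling, HpaI digestion and capillary electrophoresis; gain-of-signal fitted relative to DMSO baseline.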

[7] = molecular target: human Retinoid X Receptor beta (RXRb), RXRB (gene 6257) (UniProt P28702); assay: ATG_RXRb_TRANS: Attagene TRANS-FACTORIAL HepG2 Assay for human Retinoid X Receptor beta (RXRb) (AID 2283013; active = hit-call score of the fitted dose curve at least 0.9, where 1 is the maximum)
How it was run: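 HepG2 cells transiently transfected with multiplexed reporter units driven by GAL4-UAS and exogenous chimeric NR-Gal4 proteins; treated 24 h. Reporter mRNA measured by RT-PCR, 6-FAM labelling and capillary electrophoresis; gain-of-signal fitted versus DMSO baseline.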

[8] = molecular target: human Thyroid Receptor alpha (THRa1), THRA (gene 7067) (UniProt P10827); assay: ATG_THRa1_TRANS: Attagene TRANS-FACTORIAL HepG2 Assay for human Thyroid Receptor alpha (THRa1) (AID 2283014; active = hit-call score of the fitted dose curve at least 0.9, where 1 is the maximum)
How it was run: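 HepG2 cells transiently transfected with multiplexed GAL4-UAS reporter units for exogenous chimeric THRa1-Gal4; reporter mRNA measured 24 h after dosing by RT-PCR, 6-FAM labelling, HpaI digestion and capillary electrophoresis. Gain-of-signal fitted versus DMSO baseline.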

[9] = read-out: E-selectin (Homo sapiens) (UniProt P16581); assay: BSK_3C_Eselectin: BioMAP Diversity Plus: 3C Assay for Eselectin Biomarker Activity (AID 2283015); conditions: primary human endothelial cells (HUVEC); actives raise or lower the signal;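 for outcome: cell surface E-selectin protein quantified by ELISA 24 h after dosing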
How it was run: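 Primary human umbilical vein endothelial cells (3C system) were dosed with chemical and cell-surface E-selectin measured by ELISA 24 h later. Bidirectional curve fitting used DMSO as negative control and baseline.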

[10] = read-out: Interleukin-1 alpha (IL1a), IL1A (gene 3552); assay: BSK_BE3C_IL1a: BioMAP Diversity Plus: BE3C Assay for Interleukin-1 alpha (IL1a) Biomarker Activity (AID 2283016); conditions: primary human bronchial epithelial cells; actives raise or lower the signal
How it was run: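 Human primary bronchial epithelial cells (BE3C system) were dosed with compound and IL-1a measured by ELISA 24 h later. Activity was fitted bidirectionally against DMSO baseline; cytotoxicity was tracked in parallel cultures by SRB total-protein staining.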

[11] = read-out: Monocyte Chemoattractant Protein-1 (MCP1), CCL2 (gene 6347); assay: BSK_3C_MCP1: BioMAP Diversity Plus: 3C Assay for Monocyte Chemoattractant Protein-1 (MCP1) Biomarker Activity (AID 2283017); conditions: primary human endothelial cells (HUVEC); actives raise or lower the signal
How it was run: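 Primary human umbilical vein endothelial cells (3C system) were exposed to test chemical for 24 h, after which MCP-1 was quantified by ELISA. Activity was fitted bidirectionally against DMSO as negative control and baseline.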

[12] = read-out: Monocyte Chemoattractant Protein-1 (MCP1), CCL2 (gene 6347); assay: BSK_4H_MCP1: BioMAP Diversity Plus: 4H Assay for Monocyte Chemoattractant Protein-1 (MCP1) Biomarker Activity (AID 2283018); conditions: primary human endothelial cells (HUVEC); actives raise or lower the signal
How it was run: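 Human umbilical vein endothelial cells (4H system) dosed with chemical; MCP-1 measured by ELISA 24 h after dosing. Bidirectional curve fitting against DMSO negative control as baseline; parallel SRB total-protein staining tracks overt cytotoxicity.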

[13] = read-out: Human Leukocyte Antigen - DR isotype (HLADR), HLA-DRA (gene 3122); assay: BSK_3C_HLADR: BioMAP Diversity Plus: 3C Assay for Human Leukocyte Antigen - DR isotype (HLADR) Biomarker Activity (AID 2283019); conditions: primary human endothelial cells (HUVEC); actives raise or lower the signal;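 for outcome: ELISA of cell-surface HLA-DR on HUVEC 24 h after dosing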
How it was run: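 Primary human umbilical vein endothelial cells (3C system) were dosed with compound and cell-surface HLA-DR was quantified by ELISA at 24 h. Activity was fitted bidirectionally against DMSO as negative control and baseline.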

[14] = read-out: Interleukin-8 (IL8), CXCL8 (gene 3576); assay: BSK_3C_IL8: BioMAP Diversity Plus: 3C Assay for Interleukin-8 (IL8) Biomarker Activity (AID 2283020); conditions: primary human endothelial cells (HUVEC); actives raise or lower the signal
How it was run: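 Primary human umbilical vein endothelial cells (3C system) were exposed to test chemical for 24 h, then IL-8 was quantified by ELISA. Responses were fitted bidirectionally against DMSO vehicle as baseline.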

[15] = read-out: Monokine induced gamma interferon (MIG), CXCL9 (gene 4283); assay: BSK_3C_MIG: BioMAP Diversity Plus: 3C Assay for Monokine induced gamma interferon (MIG) Biomarker Activity (AID 2283021); conditions: primary human endothelial cells (HUVEC); actives raise or lower the signal;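 for AC50: MIG protein level measured by immunoassay in the treated endothelial cultures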
How it was run: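 Primary human umbilical vein endothelial cells in the 3C system were exposed to chemical for 24 h, after which MIG was quantified by ELISA. Activity was fitted bidirectionally against DMSO as negative control and baseline.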

[16] = BSK_3C_SRB: Viability Assessment in the BioMAP Diversity Plus: 3C Assay (AID 2283023); conditions: primary human endothelial cells (HUVEC);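 note: fitted both ways against DMSO so a hit may be signal rise or drop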
How it was run: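 Primary human umbilical vein endothelial cells in the 3C system were read 24 h after compound dosing. Total protein was stained with 0.1% sulforhodamine B after 10% TCA fixation and read at 560 nm, with bidirectional fitting against DMSO as baseline.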

[17] = molecular target: human Vitamin D Receptor (VDR), VDR (gene 7421) (UniProt P11473); assay: ATG_VDR_TRANS: Attagene TRANS-FACTORIAL HepG2 Assay for human Vitamin D Receptor (VDR) (AID 2283022; active = hit-call score of the fitted dose curve at least 0.9, where 1 is the maximum)
How it was run: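 HepG2 cells were transiently transfected with multiple GAL4-UAS reporter units, so signal reflects exogenous chimeric receptor-Gal4 activity. After 24 h compound exposure, reporter mRNA was measured by RT-PCR, fluorescent labelling and capillary electrophoresis, fitted for gain of signal versus DMSO.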

[18] = molecular target: Nuclear receptor subfamily 1 group I member 2 (Homo sapiens) (UniProt O75469); assay: ATG_PXR_TRANS: Attagene TRANS-FACTORIAL HepG2 Assay for human Pregnane X Receptor (PXR) (AID 2283008; active = hit-call score of the fitted dose curve at least 0.9, where 1 is the maximum)
How it was run: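 HepG2 cells transiently transfected with GAL4-UAS reporter units and PXR-Gal4 chimera, exposed 24 h. Reporter mRNA quantified by RT-PCR, fluorescent labelling, HpaI digestion and capillary electrophoresis; gain of signal vs DMSO.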

[19] = molecular target: human RAR-related Orphan Receptor gamma (RORg), RORC (gene 6097) (UniProt P51449); assay: ATG_RORg_TRANS: Attagene TRANS-FACTORIAL HepG2 Assay for human RAR-related Orphan Receptor gamma (RORg) (AID 2283011; active = hit-call score of the fitted dose curve at least 0.9, where 1 is the maximum)
How it was run: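 Readout: reporter transcript induction (RT-PCR, fluorescent primer extension, capillary electrophoresis) after 24 h compound exposure of transiently transfected HepG2 cells carrying a RORg-Gal4 chimera and GAL4-UAS reporters; DMSO served as baseline, with increasing signal fitted.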

[20] = molecular target: human RAR-related Orphan Receptor beta (RORb), RORB (gene 6096) (UniProt Q92753); assay: ATG_RORb_TRANS: Attagene TRANS-FACTORIAL HepG2 Assay for human RAR-related Orphan Receptor beta (RORb) (AID 2283010; active = hit-call score of the fitted dose curve at least 0.9, where 1 is the maximum)
How it was run: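 HepG2 cells were transiently transfected with multiplexed GAL4-UAS reporter units expressing chimeric nuclear receptor–GAL4 proteins, then dosed for 24 h. Reporter mRNA was quantified by RT-PCR with fluorescent labelling and capillary electrophoresis; gain of signal was fitted relative to DMSO.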

Chain of human Vitamin D Receptor (VDR), VDR (gene 7421) (P11473 whole entry, looked up, the tested form may be a part): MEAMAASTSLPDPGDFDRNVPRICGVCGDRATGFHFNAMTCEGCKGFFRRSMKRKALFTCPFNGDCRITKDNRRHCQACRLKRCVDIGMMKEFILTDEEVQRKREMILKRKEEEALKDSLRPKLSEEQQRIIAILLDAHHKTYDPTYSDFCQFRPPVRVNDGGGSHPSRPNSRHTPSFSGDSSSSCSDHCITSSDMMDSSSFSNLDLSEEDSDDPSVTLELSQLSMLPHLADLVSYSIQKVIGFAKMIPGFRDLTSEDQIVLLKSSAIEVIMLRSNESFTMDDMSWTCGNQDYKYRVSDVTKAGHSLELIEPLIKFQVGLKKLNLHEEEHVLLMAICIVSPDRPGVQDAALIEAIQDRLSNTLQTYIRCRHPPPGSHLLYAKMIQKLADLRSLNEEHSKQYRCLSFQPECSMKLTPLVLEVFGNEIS
Chain of Nuclear receptor subfamily 1 group I member 2 (Homo sapiens) (O75469 whole entry, looked up, the tested form may be a part): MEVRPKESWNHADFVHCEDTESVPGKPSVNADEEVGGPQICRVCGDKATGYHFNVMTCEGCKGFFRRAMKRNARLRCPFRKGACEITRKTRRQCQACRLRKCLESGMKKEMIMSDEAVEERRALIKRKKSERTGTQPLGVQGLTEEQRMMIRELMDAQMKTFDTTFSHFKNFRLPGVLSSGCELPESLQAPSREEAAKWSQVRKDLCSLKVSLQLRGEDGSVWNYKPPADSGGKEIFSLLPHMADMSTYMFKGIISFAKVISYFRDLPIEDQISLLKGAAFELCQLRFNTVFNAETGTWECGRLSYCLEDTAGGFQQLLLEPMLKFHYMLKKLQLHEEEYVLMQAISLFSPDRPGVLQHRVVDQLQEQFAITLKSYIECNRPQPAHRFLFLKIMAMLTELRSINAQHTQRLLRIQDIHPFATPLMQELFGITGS
Chain of human Retinoid X Receptor beta (RXRb), RXRB (gene 6257) (P28702 whole entry, looked up, the tested form may be a part): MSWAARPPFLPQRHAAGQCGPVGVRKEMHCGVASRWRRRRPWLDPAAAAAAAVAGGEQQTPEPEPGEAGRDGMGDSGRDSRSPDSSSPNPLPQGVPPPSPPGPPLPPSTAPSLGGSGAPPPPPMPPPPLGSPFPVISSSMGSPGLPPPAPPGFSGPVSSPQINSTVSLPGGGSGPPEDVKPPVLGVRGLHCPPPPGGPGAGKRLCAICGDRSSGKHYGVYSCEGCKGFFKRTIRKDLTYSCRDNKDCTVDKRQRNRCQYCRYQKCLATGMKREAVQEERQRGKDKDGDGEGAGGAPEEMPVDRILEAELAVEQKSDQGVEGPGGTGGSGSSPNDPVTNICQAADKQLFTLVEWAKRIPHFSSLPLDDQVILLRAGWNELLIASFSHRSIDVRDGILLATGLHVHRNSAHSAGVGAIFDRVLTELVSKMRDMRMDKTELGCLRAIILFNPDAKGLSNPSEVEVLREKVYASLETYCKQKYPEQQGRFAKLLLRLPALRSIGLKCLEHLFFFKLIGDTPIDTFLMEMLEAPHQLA
Chain of Retinoic acid receptor RXR-alpha (Homo sapiens) (P19793 whole entry, looked up, the tested form may be a part): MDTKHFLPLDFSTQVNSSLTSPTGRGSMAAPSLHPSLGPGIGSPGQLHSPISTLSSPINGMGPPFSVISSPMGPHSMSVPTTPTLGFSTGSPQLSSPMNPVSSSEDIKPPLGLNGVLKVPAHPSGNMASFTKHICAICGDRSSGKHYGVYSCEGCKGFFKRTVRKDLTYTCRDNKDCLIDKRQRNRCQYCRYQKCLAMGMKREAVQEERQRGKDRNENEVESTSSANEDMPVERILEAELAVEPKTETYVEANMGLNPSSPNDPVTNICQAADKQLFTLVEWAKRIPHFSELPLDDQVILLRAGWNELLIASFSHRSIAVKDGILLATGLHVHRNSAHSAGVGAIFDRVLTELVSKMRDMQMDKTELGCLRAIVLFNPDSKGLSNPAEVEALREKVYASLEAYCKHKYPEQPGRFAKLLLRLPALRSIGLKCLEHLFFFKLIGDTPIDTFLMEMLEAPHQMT
Chain of E-selectin (Homo sapiens) (P16581 whole entry, looked up): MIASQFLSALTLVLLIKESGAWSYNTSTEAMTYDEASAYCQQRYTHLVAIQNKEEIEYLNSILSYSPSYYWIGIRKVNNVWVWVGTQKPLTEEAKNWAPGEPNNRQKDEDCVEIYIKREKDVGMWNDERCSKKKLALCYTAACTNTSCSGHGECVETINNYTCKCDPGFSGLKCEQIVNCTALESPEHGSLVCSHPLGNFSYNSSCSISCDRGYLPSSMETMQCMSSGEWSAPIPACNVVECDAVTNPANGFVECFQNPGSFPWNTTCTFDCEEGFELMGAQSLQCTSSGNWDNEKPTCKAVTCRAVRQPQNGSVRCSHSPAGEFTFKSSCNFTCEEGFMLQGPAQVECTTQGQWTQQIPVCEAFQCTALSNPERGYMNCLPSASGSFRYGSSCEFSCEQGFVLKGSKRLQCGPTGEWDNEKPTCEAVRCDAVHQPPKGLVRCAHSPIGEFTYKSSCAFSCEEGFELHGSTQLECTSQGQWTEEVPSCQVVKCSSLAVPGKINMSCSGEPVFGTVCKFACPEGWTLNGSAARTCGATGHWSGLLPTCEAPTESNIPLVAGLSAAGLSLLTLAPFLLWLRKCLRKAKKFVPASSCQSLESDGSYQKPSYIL
Chain of human Retinoic Acid Receptor gamma (RARg), RARG (gene 5916) (P13631 whole entry, looked up, the tested form may be a part): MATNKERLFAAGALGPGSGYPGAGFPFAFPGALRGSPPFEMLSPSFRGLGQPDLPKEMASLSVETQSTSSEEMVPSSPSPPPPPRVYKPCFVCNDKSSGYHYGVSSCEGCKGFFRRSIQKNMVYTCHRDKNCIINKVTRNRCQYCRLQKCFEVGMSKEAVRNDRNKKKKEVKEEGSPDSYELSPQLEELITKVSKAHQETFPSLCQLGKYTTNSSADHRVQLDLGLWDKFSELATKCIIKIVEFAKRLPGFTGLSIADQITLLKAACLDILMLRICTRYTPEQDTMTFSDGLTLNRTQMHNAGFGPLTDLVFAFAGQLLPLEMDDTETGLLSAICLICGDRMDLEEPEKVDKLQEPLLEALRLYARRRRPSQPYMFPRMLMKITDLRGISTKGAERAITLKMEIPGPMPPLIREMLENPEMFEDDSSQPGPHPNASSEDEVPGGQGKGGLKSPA
Chain of human RAR-related Orphan Receptor gamma (RORg), RORC (gene 6097) (P51449 whole entry, looked up, the tested form may be a part): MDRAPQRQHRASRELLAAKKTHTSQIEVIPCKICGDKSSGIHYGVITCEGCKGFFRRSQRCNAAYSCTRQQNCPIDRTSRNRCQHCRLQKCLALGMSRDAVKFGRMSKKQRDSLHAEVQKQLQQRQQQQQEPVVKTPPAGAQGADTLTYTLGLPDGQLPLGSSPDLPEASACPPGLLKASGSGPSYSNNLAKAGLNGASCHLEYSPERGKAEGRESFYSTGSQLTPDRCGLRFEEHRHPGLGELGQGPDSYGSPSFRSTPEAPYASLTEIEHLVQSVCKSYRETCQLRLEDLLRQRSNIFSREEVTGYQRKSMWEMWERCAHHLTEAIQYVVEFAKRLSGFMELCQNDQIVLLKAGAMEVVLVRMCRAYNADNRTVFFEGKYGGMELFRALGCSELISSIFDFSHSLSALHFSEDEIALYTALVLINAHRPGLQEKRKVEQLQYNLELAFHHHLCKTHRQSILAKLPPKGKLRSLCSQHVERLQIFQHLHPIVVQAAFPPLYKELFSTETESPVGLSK
Chain of Peroxisome proliferator-activated receptor gamma (Homo sapiens) (P37231 whole entry, looked up, the tested form may be a part): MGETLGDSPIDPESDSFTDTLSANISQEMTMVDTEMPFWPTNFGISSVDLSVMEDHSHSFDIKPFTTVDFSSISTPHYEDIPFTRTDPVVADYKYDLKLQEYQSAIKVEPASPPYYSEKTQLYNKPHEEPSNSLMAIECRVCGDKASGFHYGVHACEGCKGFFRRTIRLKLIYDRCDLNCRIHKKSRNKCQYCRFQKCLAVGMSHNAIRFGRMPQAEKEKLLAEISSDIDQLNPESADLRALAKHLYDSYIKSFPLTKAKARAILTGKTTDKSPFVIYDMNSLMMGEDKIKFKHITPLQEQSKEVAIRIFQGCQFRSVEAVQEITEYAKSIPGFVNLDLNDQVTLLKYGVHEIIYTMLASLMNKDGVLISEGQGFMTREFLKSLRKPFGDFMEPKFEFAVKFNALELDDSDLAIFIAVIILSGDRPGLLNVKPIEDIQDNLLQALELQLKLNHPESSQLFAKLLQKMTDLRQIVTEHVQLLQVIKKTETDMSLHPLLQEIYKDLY
Chain of human Peroxisome Proliferator-activated Receptor delta (PPARd), PPARD (gene 5467) (Q03181 whole entry, looked up, the tested form may be a part): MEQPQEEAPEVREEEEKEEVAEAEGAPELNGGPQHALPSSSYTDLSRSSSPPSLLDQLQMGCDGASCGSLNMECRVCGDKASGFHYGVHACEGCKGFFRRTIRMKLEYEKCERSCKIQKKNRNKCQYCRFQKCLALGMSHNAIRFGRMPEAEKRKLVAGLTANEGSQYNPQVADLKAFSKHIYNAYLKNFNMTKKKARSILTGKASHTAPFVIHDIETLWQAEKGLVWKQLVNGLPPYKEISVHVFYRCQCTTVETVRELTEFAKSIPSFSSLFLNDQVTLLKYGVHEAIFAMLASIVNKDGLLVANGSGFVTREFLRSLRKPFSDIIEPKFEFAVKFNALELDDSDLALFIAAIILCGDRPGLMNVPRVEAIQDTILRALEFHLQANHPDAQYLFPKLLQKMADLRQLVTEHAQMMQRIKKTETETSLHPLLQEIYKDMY
Chain of human Thyroid Receptor alpha (THRa1), THRA (gene 7067) (P10827 whole entry, looked up, the tested form may be a part): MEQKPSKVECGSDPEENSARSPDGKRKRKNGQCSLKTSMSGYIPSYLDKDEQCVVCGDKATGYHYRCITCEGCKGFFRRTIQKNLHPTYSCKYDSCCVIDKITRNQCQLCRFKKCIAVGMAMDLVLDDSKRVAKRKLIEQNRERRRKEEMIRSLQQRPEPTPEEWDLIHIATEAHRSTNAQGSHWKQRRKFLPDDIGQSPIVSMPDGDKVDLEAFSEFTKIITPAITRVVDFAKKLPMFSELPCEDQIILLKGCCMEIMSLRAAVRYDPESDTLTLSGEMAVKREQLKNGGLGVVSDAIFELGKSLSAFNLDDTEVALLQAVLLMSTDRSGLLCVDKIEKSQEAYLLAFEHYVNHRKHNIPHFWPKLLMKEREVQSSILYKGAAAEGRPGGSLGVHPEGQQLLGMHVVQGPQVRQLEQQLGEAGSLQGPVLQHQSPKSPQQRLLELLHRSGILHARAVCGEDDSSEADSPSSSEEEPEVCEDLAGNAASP

Cc1ccc(O)cc1C
outcome [1]: inactive | outcome [2]: inactive | outcome [3]: inactive | outcome [4]: inactive | outcome [5]: inactive | outcome [6]: inactive | outcome [7]: inactive | outcome [8]: inactive | outcome [9]: inactive | outcome [10]: inactive | outcome [11]: inactive | outcome [12]: inactive | outcome [13]: inactive | outcome [14]: inactive | outcome [15]: inactive | outcome [16]: inactive

CCOP(=S)(OCC)SCS(=O)(=O)CC
outcome [1]: inactive | outcome [2]: inactive | outcome [3]: inactive | outcome [4]: inactive | outcome [5]: inactive | outcome [6]: inactive | outcome [7]: inactive | outcome [8]: inactive | outcome [9]: inactive | outcome [10]: inactive | outcome [11]: inactive | outcome [12]: inactive | outcome [13]: inactive | outcome [14]: inactive | outcome [15]: inactive | outcome [17]: inactive | outcome [16]: inactive

CCC1(c2ccccc2)C(=O)N=C(O)NC1=O (centres undefined)
outcome [1]: inactive | outcome [2]: inactive | outcome [3]: inactive | outcome [4]: inactive | outcome [18]: inactive | outcome [7]: inactive | outcome [8]: inactive | outcome [9]: inactive | outcome [10]: inactive | outcome [11]: inactive | outcome [12]: inactive | outcome [13]: inactive | outcome [14]: inactive | outcome [15]: inactive | outcome [17]: inactive | outcome [16]: inactive

CCCCN(CC)C(=O)SCCC
outcome [1]: inactive | outcome [4]: inactive | outcome [5]: inactive | outcome [19]: inactive | AC50 [7]: 59.1 µM (active) | outcome [17]: inactive

NNC(N)=S
outcome [1]: inactive | outcome [4]: inactive | outcome [20]: inactive | outcome [19]: inactive | outcome [6]: inactive | outcome [7]: inactive | outcome [17]: inactive

c1ccc2c(c1)Nc1ccccc1S2
outcome [1]: inactive | outcome [2]: inactive | AC50 [3]: 21.6 µM (active) | AC50 [4]: 26.7 µM (active) | outcome [6]: inactive | AC50 [7]: 3.98 µM (active) | outcome [8]: inactive | outcome [9]: inactive | outcome [10]: inactive | outcome [11]: inactive | outcome [12]: inactive | outcome [13]: inactive | outcome [14]: inactive | outcome [15]: inactive | outcome [16]: inactive

C=CC(=O)OCC(F)(F)C(F)F
outcome [2]: inactive | AC50 [3]: 30 µM (active) and 36 µM (active) | AC50 [4]: 3.8 µM (active) | outcome [18]: inactive | outcome [5]: inactive | outcome [6]: inactive | outcome [8]: inactive | AC50 [9]: 18.4 µM (active) and 20.4 µM (active) | outcome [10]: inactive | outcome [11]: inactive | outcome [12]: inactive | AC50 [13]: 41.1 µM (active) and 43.6 µM (active) | outcome [14]: inactive | outcome [15]: inactive | outcome [16]: inactive

CCN(CC)C1CCCCC1
outcome [1]: inactive | outcome [4]: inactive | outcome [18]: inactive | outcome [5]: inactive | outcome [19]: inactive | outcome [17]: inactive

CC(C)Nc1ccc(Nc2ccccc2)cc1
AC50 [2]: 17.4 µM (active) | AC50 [3]: 1.82 µM (active) | AC50 [4]: 23.9 µM (active) | AC50 [18]: 2.71 µM (active) | outcome [5]: inactive | outcome [19]: inactive | outcome [6]: inactive | outcome [7]: inactive | outcome [8]: inactive | AC50 [9]: 10.6 µM (active) | AC50 [10]: 6.48 µM (active) | AC50 [11]: 9.95 µM (active) | AC50 [12]: 6.18 µM (active) | AC50 [13]: 4.45 µM (active) | AC50 [14]: 12.8 µM (active) | AC50 [15]: 20 µM (active) | AC50 [16]: 11 µM (active)

CNC(=O)Oc1ccc(N(C)C)c(C)c1
outcome [1]: inactive | outcome [4]: inactive | outcome [6]: inactive | outcome [7]: inactive
